Laboratory results taken from PubChem BioAssay (NCI).
The panel holds about 83,000 compounds, 20% with a hit somewhere; the sample as a whole holds those more often.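 How to read the values: 0–100, growth inhibition (40 = 60% inhibited); 0, no net growth; -100 to 0, cell death (-40 = 40% of starting cells died; -100 = all dead).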 Unmarked numbers belong to inactive results. Active and inactive are the calls of the source. How the source made its calls: active means growth percent below 10; inactive means the rest.

How the values were obtained:
Assay in all cases: NCI-60 one-dose screen, 48 h (100 = growth as untreated, 0 = no growth, -100 = all killed)
Conditions in all cases: 10 µM unless noted
[1] = test system: HCT-15 colon
[2] = test system: HT29 colon
[3] = test system: SNB-75 CNS
[4] = test system: SNB-19 CNS
[5] = test system: U251 CNS
[6] = test system: SK-MEL-5 melanoma
[7] = test system: UACC-62 melanoma
[8] = test system: LOX IMVI melanoma
[9] = test system: SK-MEL-28 melanoma
[10] = test system: SK-MEL-2 melanoma
[11] = test system: EKVX NSCLC
[12] = test system: SN12C renal
[13] = test system: UO-31 renal
[14] = test system: TK-10 renal
[15] = test system: ACHN renal
[16] = test system: CAKI-1 renal
[17] = test system: A498 renal
[18] = test system: CCRF-CEM leukemia
[19] = test system: MOLT-4 leukemia

SMILES | growth [1] | growth [2] | growth [3] | growth [4] | growth [5] | growth [6] | growth [7] | growth [8] | growth [9] | growth [10] | growth [11] | growth [12] | growth [13] | growth [14] | growth [15] | growth [16] | growth [17] | growth [18] | growth [19]
CCOC(=O)c1sc2nc(-c3cccc(OC)c3)nc(N3CCOCC3)c2c1C | 96.4% | 89.9% | 95.3% | 89.1% | 86.9% | 85.5% | 75.6% | 94% | 101% | 93.2% | 87.7% | 87.5% | 79.7% | 98.1% | 103% | 79.8% | 101% | 98.4% | 93.1%
C#CCOc1ccc2ncnc(NCc3cccc(NC(=O)CCl)c3)c2c1 | 22.6% [8.25 µM] | 19.9% [8.25 µM] | 55.7% [8.25 µM] | 37.8% [8.25 µM] | -19.2% [8.25 µM] (active) | 23.8% [8.25 µM] | 31.8% [8.25 µM] | 46.7% [8.25 µM] | 58.1% [8.25 µM] | 39.7% [8.25 µM] | 65.6% [8.25 µM] | 25.8% [8.25 µM] | 84.9% [8.25 µM] | 74.1% [8.25 µM] | 39.5% [8.25 µM] | 73.3% [8.25 µM] | 77.9% [8.25 µM] | 4.16% [8.25 µM] (active) | 3.48% [8.25 µM] (active)
Cc1cc(C)nc(SC2=C(Nc3ccc(O)cc3)C(=O)N(Cc3ccccc3)C2=O)n1 | 89.5% [40 µM] | 119% [40 µM] | 89.8% [40 µM] | 85.1% [40 µM] | 91.9% [40 µM] | 82.4% [40 µM] | 68.4% [40 µM] | 82.8% [40 µM] | 112% [40 µM] | 96.1% [40 µM] | 77.4% [40 µM] | 94.3% [40 µM] | 70.8% [40 µM] | 110% [40 µM] | 93.4% [40 µM] | 64.4% [40 µM] | 112% [40 µM] | 39.1% [40 µM] | 58% [40 µM]
C#Cc1cccc(NC(=O)c2ccccc2NC(=O)CCl)c1 | 68.7% [8.25 µM] | 86.1% [8.25 µM] | 70.5% [8.25 µM] | 74.2% [8.25 µM] | 74.6% [8.25 µM] | 87.7% [8.25 µM] | 85.1% [8.25 µM] | 91.4% [8.25 µM] | 102% [8.25 µM] | 90.2% [8.25 µM] | 94.1% [8.25 µM] | 64.6% [8.25 µM] | 86.9% [8.25 µM] | 91% [8.25 µM] | 92% [8.25 µM] | 87.9% [8.25 µM] | 107% [8.25 µM] | 50.4% [8.25 µM] | 70.3% [8.25 µM]
CC1=CC(C)(C)Nc2ccc(Cc3ccc4c(c3)C(C)=CC(C)(C)N4)cc21 | 101% | 103% | 86.3% | 93.4% | 93.5% | 92.8% | 84.1% | 88.7% | 104% | 90.6% | 81.4% | 97.1% | 77.8% | 112% | 93.8% | 73.6% | 109% | – | 82.9%
Fc1ccc2[nH]cc(SSc3c[nH]c4ccc(F)cc34)c2c1 | 25.8% | 39.2% | 64.1% | 41.1% | 13.8% | 70% | 63.8% | 25.5% | 75.6% | 62.8% | 14.2% | 65.1% | 21.5% | 84.6% | 55.1% | 32.6% | 35% | 15.9% | 14%
FC(F)(F)c1ccc(-c2cn3nc(-c4c[nH]c5ccc(Br)cc45)sc3n2)cc1 | 70.6% | 97.4% | 86.1% | 100% | 92.2% | 96.3% | 84.8% | 88.2% | 111% | 97.8% | 68.9% | 93.9% | 68.8% | 112% | 88.6% | 61.4% | 113% | 95% | 87.6%
O=C(CCN1C(=O)/C(=C/c2ccc(Cl)cc2)SC1=S)NCCCN1CCOCC1 | 98% | 105% | 92.4% | 101% | 102% | 97.5% | 92.4% | 99.7% | 100% | 106% | 90.9% | 98.5% | 84.9% | 110% | 91.4% | 94.4% | 106% | 103% | 102%
Cn1ccnc1C(=O)/C=C/c1ccccc1 | 20.4% | 1.12% (active) | 12.9% | 42.2% | 25% | 15% | 43.1% | 18.3% | 30.1% | 46.9% | -9.85% (active) | 41.6% | -33.7% (active) | 15.3% | 33% | 11.7% | -15.9% (active) | 9.1% (active) | 70%
COC(=O)c1cccc(NC(=O)c2ccc(-c3cccc(N)c3)o2)c1 | 96.6% | 107% | 93.2% | 95.5% | 104% | 81.8% | 91.4% | 99.6% | 102% | 98.3% | 94.5% | 94% | 83% | 125% | 102% | 91.3% | 105% | 71.7% | 85.9%
Cc1[nH]c(-c2ccc3cc[nH]c3c2)c2c1C(=O)CCCC2 | 30.6% | 27.4% | 6.65% (active) | 53.1% | 48.5% | 49.6% | 24.8% | 16.2% | 66.2% | 71% | 47.8% | 50.8% | 22.2% | 32.7% | 41.2% | 11.9% | 44.4% | 64.7% | 68.6%
Cn1cccc1-c1nc2c3c(ccc2[nH]1)C(=O)c1ccccc1C3=O | 82.1% | 104% | 137% | 105% | 87.5% | 90.4% | 80.5% | 88.9% | 117% | 91.4% | 65.2% | 91.9% | 58.7% | 98.7% | 80.7% | 96.3% | 88.7% | 78.9% | 62.1%
O=C(NCCN1CCOCC1)Nc1ccc(-c2cc3c(Nc4ccc(Oc5cccc(C(F)(F)F)c5)c(Cl)c4)ncnc3s2)cc1 | -56.2% (active) | -69.2% (active) | -48.4% (active) | 43.1% | 0.383% (active) | -90.9% (active) | -40.3% (active) | -86.6% (active) | -49.8% (active) | 32% | 20.8% | 42.9% | -35.8% (active) | 49.8% | 11.8% | 8.01% (active) | 40.3% | 3.33% (active) | -4.36% (active)
COC(=O)c1ccc2oc(NC(=O)c3ccc(Nc4ccc([N+](=O)[O-])cc4C)c([N+](=O)[O-])c3)nc2c1 | 104% | 96.8% | 97.5% | 99% | 101% | 93.6% | 100% | 99.7% | 108% | 101% | 79.9% | 97.2% | 90.7% | 100% | 104% | 89.5% | 108% | 107% | 105%
CC(O)CN1CC(O)=C(c2nc3ccccc3s2)C1=N (centres undefined) | 158% | 104% | 99.3% | 96.5% | 157% | 105% | 102% | 211% | 131% | 95.1% | 108% | 103% | 90.3% | 131% | 228% | 101% | 116% | 97.4% | 103%
